PubChem BioAssay
Results filed as inconclusive are left out. Active and inactive are the calls of the source.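 Rule for the calls, unless noted: active = normalized viability below 100% at a tested concentration; inactive = the rest.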

Experiments:
[1] = Wnt pathway potentiators raising nuclear beta-catenin – imaging, WNT3A-conditioned medium, mouse C2C12, NPC library, primary screen (AID 1117326; in the data active = nuclear beta-catenin stimulation mostly above about 4.2%, no sharp cut-off; inactive = mostly below about 10%); conditions: stronger effect = higher value
[2] = stimulators of insulin release from INS-1E, primary screen, cell-based, 5 mM glucose, NPC library (AID 1117329;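 active = compound raises insulin release from rat beta cells at 5 mM glucose, no numeric limit stated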); conditions: rat INS-1E insulin secretion, at 10 µM, stronger effect = higher value
[3] = growth inhibition of GSK3B-pretreated HCT116 cells – cell-based, CellTiter-Glo, 0.2 to 20 µM (AID 1117336;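 active = compounds lowering colon cancer cell viability after pretreatment blocking the GSK3B kinase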); conditions: HCT116 viability after GSK3B inhibitor, at 20 µM, stronger effect = higher value
[4] = inhibition of endothelial tube formation, primary screen, imaging, VEGF stimulated, CD31 staining, tube area, NPC library (AID 1117340;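 active = compound that reduces growth-factor-driven endothelial tube area in a mixed cell culture, no cutoff stated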); conditions: VEGF-stimulated ADSC/ECFC co-culture, at 10 µM, stronger effect = higher value
[5] = GLP1 release stimulators, primary, NCI-H716, NPC library (AID 1117341;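 active = compound raises GLP1 secretion from the human gut endocrine cells, with no numeric limit stated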); conditions: NCI-H716 cells, at 10 µM, stronger effect = higher value
[6] = HCT116 colon cancer cell growth inhibition, primary screen, CellTiter-Glo luminescence, NPC library (AID 1117342;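 active = compounds that lower survival of HCT116 colon cancer cells in the luminescence readout, no numeric limit stated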); conditions: at 20 µM (top of the series)
[7] = reduced SW480 viability measured with CellTiter-Glo, NPC library, primary (AID 1117343;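 active = compounds that lower viability of the colon cancer cells in the luminescence readout, with no numeric limit stated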); conditions: CellTiter-Glo luminescence; at 20 µM (top of the series) unless noted
[8] = NPC library primary testing for decreased DLD-1 cell viability via CellTiter-Glo (AID 1117346;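 active = compounds that lower survival of DLD-1 colon cancer cells in the luminescence readout, no cutoff given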); conditions: DLD-1 viability, CellTiter-Glo luminescence; at 20 µM (top of the series)
[9] = viability loss in pontine glioma line – cell-based, SU-DIPG-XVII, MIPE5.0, CellTiter-Glo, qHTS, dose response (AID 1347060; cut-off not given, nearly all actives have AC50 up to about 26 µM;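 for AC50: cells exposed to compound for 48 hours before viability readout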); conditions: CellTiter-Glo ATP luminescence
[10] = viability loss in pontine glioma line – cell-based, SU-DIPG-XIII, MIPE4.0, CellTiter-Glo, qHTS, dose response (AID 1347061; cut-off not given, nearly all actives have AC50 up to about 37 µM;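 note: cells exposed to compound for 48 hours before readout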); conditions: CellTiter-Glo ATP luminescence
[11] = viability loss in pontine glioma line – cell-based, JHH-DIPG-1, MIPE4.0, CellTiter-Glo, qHTS, dose response (AID 1347062; cut-off not given, nearly all actives have AC50 up to about 27 µM;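 for AC50: cells exposed to compound for two days before readout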); conditions: JHH-DIPG-1 viability, CellTiter-Glo ATP luminescence
[12] = growth inhibition of DIPG cells – cell-based, MIPE5.0 library, qHTS (AID 1347068; cut-off not given, nearly all actives have IC50 up to about 30 µM); conditions: SU-DIPG-XXV viability
[13] = target: NAD(+) hydrolase SARM1 (Homo sapiens) (UniProt Q6SZW1); experiment: blocking NAD cleavage by SARM1 SAM-TIR – cell lysate, NAD-Glo luminescence (AID 1508614;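 active = compound whose remaining NAD level is above about 45 nM, limit read from the data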;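 note: higher remaining NAD means stronger inhibition of SARM1 NADase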); conditions: SAM-TIR HEK293T lysate NADase, at 1 µM, stronger effect = higher value
[14] = viability loss with induced miR-34 in A549 – imaging, A549 dox-inducible miR-34, nuclei and caspase counts, primary screen (AID 1347080;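 active = compounds whose cell count with miR-34 switched on is under 0.7 times the count with it off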); conditions: A549 miR-34 inducible, Hoechst nuclei count, 48 h
[15] = drug combination growth inhibition, ovarian cancer – cell-based, oncology-focused library, rucaparib conditional, profiling panel (AID 1508598); conditions: patient-derived ovarian cancer cells, CellTiter-Glo viability, 144 h, stronger effect = lower value
[16] = galactose survival enhancers in mitochondrial complex I cybrids – cell-based, galactose medium, ATP luminescence, primary screen (AID 1645843;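 active = z-score of at least 1.8 in each of two replicates, scored against plate mean and spread of sample wells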;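 note: positive z means more ATP and so rescue of galactose-driven cybrid death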); conditions: complex I mutant cybrid cells, 72 h, stronger effect = higher value
[17] = tested on: Aerobactin synthetase IucA (Klebsiella pneumoniae); experiment: inhibition of K. pneumoniae IucA enzyme – biochemical, Tocris library, absorbance (AID 1345561; call rule not given here;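 note: 100% = enzyme without compound and 0% = no enzyme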); conditions: purified IucA enzyme assay, absorbance (OD) read-out; stronger effect = lower value;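 tested at 8 µM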
[18] = stronger effect = lower value, cell number ratio, induced over uninduced
[19] = measured here: relative caspase fold change +Dox/-Dox
[20] = measured here: total cells with miR-34 induction, stronger effect = lower value
[21] = measured here: total cells without miR-34 induction

Chain of NAD(+) hydrolase SARM1 (Homo sapiens) (Q6SZW1 whole entry, looked up): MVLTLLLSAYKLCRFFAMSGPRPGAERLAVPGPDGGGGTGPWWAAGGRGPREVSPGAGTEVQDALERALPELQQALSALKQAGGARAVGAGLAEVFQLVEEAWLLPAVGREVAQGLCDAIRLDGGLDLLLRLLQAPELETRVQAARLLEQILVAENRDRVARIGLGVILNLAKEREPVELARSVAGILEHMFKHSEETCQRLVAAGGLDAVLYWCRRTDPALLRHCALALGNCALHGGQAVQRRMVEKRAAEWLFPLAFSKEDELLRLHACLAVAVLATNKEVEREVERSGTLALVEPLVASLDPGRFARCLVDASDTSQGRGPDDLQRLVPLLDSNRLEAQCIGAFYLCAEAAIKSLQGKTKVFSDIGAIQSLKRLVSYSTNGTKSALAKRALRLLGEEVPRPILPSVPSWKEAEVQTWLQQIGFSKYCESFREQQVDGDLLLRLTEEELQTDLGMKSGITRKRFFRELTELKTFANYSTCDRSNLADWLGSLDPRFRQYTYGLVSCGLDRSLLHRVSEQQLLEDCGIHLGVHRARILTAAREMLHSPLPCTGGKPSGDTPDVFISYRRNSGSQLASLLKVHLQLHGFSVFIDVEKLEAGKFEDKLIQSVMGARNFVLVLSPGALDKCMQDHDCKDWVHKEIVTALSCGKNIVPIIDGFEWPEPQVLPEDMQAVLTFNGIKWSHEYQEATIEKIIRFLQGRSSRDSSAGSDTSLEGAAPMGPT

CSCC[C@H](NC(=O)[C@H](Cc1c[nH]c2ccccc12)NC(=O)CCNC(=O)OC(C)(C)C)C(=O)N[C@@H](CC(=O)O)C(=O)N[C@@H](Cc1ccccc1)C(N)=O
active: AC50 [10] 0.935 µM
1.3%: nuclear beta-catenin stimulation ([1]; stimulation, at 2 µM)
inactive: nuclear beta-catenin stimulation ([1]; at 10 µM) 0.1% | insulin secretion stimulation [2] 0.8% | viability decrease [3] -19% | tube area decrease [4] 5.2% | GLP1 secretion stimulation [5] 0.3% | inhibition of viability [6] -11.9% | viability decrease (inhibition) [7] 23.6% | viability decrease (inhibition) [8] -23.3% | outcome [9] | outcome [11] | outcome [12] | remaining NAD [13] 10 nM

CCN(CC)CCNC(=O)c1c(C)[nH]c(/C=C2\C(=O)Nc3ccc(F)cc32)c1C
715: cell count [14, 20]
1.17: fold change [14, 19]
780: cell count [14, 21]
-2%: nuclear beta-catenin stimulation ([1]; stimulation, at 2 µM)
active: insulin secretion stimulation [2] 47.3% | viability decrease [3] 108% | tube area decrease [4] 103% | inhibition of viability [6] 110% | viability decrease (inhibition) [7] 127% | viability decrease (inhibition) [8] 93.4% | AC50 [9] 7.42 µM | AC50 [10] 38.2 µM | AC50 [11] 10.8 µM | viability ([15]; at 0.000305 µM, OCI-P5x cells, with rucaparib 20 µM, 100% = cells with rucaparib alone) 84% | viability ([15]; at 0.000305 µM, OCI-P5x cells, without rucaparib) 93.8% | viability ([15]; at 0.00122 µM, OCI-P5x cells, with rucaparib 20 µM, 100% = cells with rucaparib alone) 98.6% | viability ([15]; at 0.00122 µM, OCI-P5x cells, without rucaparib) 88.3% | viability ([15]; at 0.00488 µM, OCI-P5x cells, with rucaparib 20 µM, 100% = cells with rucaparib alone) 96.3% | viability ([15]; at 0.00488 µM, OCI-P5x cells, without rucaparib) 97.4% | viability ([15]; at 0.0195 µM, OCI-C5x cells, without rucaparib) 99.1% | viability ([15]; at 0.0195 µM, OCI-P5x cells, with rucaparib 20 µM, 100% = cells with rucaparib alone) 98.7% | viability ([15]; at 0.0195 µM, OCI-P5x cells, without rucaparib) 95.9% | viability ([15]; at 0.0781 µM, OCI-P5x cells, with rucaparib 20 µM, 100% = cells with rucaparib alone) 95% | viability ([15]; at 0.0781 µM, OCI-P5x cells, without rucaparib) 99.9% | viability ([15]; at 0.313 µM, OCI-P5x cells, with rucaparib 20 µM, 100% = cells with rucaparib alone) 93.2% | viability ([15]; at 0.313 µM, OCI-P5x cells, without rucaparib) 99.5% | viability ([15]; at 1.25 µM, OCI-P5x cells, with rucaparib 20 µM, 100% = cells with rucaparib alone) 89.1% | viability ([15]; at 5 µM, OCI-C5x cells, with rucaparib 10 µM, 100% = cells with rucaparib alone) 60.6% | viability ([15]; at 5 µM, OCI-C5x cells, without rucaparib) 21.7% | viability ([15]; at 5 µM, OCI-P5x cells, with rucaparib 20 µM, 100% = cells with rucaparib alone) 1.9% | viability ([15]; at 5 µM, OCI-P5x cells, without rucaparib) 12.8%
inactive: nuclear beta-catenin stimulation ([1]; at 10 µM) 0.3% | GLP1 secretion stimulation [5] 18.2% | fold change [14, 18] 0.916 | viability ([15]; at 0.000305 µM, OCI-C5x cells, with rucaparib 10 µM, 100% = cells with rucaparib alone) 110% | viability ([15]; at 0.000305 µM, OCI-C5x cells, without rucaparib) 107% | viability ([15]; at 0.00122 µM, OCI-C5x cells, with rucaparib 10 µM, 100% = cells with rucaparib alone) 114% | viability ([15]; at 0.00122 µM, OCI-C5x cells, without rucaparib) 102% | viability ([15]; at 0.00488 µM, OCI-C5x cells, with rucaparib 10 µM, 100% = cells with rucaparib alone) 113% | viability ([15]; at 0.00488 µM, OCI-C5x cells, without rucaparib) 108% | viability ([15]; at 0.0195 µM, OCI-C5x cells, with rucaparib 10 µM, 100% = cells with rucaparib alone) 115% | viability ([15]; at 0.0781 µM, OCI-C5x cells, with rucaparib 10 µM, 100% = cells with rucaparib alone) 118% | viability ([15]; at 0.0781 µM, OCI-C5x cells, without rucaparib) 111% | viability ([15]; at 0.313 µM, OCI-C5x cells, with rucaparib 10 µM, 100% = cells with rucaparib alone) 123% | viability ([15]; at 0.313 µM, OCI-C5x cells, without rucaparib) 113% | viability ([15]; at 1.25 µM, OCI-C5x cells, with rucaparib 10 µM, 100% = cells with rucaparib alone) 126% | viability ([15]; at 1.25 µM, OCI-C5x cells, without rucaparib) 117% | viability ([15]; at 1.25 µM, OCI-P5x cells, without rucaparib) 104% | z-score [16] -1

COc1ccc(CCN(C)CCCN2CCc3cc(OC)c(OC)cc3CC2=O)cc1OC
8880: cell count [14, 21]
0%: nuclear beta-catenin stimulation ([1]; stimulation, at 2 µM)
8020: cell count [14, 20]
1.41: fold change [14, 19]
inactive: nuclear beta-catenin stimulation ([1]; at 10 µM) 1.2% | insulin secretion stimulation [2] 10.7% | viability decrease [3] -11.1% | tube area decrease [4] -12.6% | GLP1 secretion stimulation [5] 7.6% | inhibition of viability [6] 7.5% | viability decrease (inhibition) [7] -4.7% | viability decrease (inhibition) [8] 12.1% | remaining activity [17] 98.9% | fold change [14, 18] 0.903 | z-score [16] -0.34

Cc1oc(=O)oc1CN1CCN(c2cc3c(cc2F)c(=O)c(C(=O)O)c2n3C(C)S2)CC1 (configuration not stated)
1.4%: nuclear beta-catenin stimulation ([1]; stimulation, at 2 µM)
inactive: nuclear beta-catenin stimulation ([1]; at 10 µM) 0.8% | insulin secretion stimulation [2] 1.6% | viability decrease [3] 35.8% | tube area decrease [4] 4.4% | GLP1 secretion stimulation [5] 2.3% | inhibition of viability [6] 38.1% | viability decrease (inhibition) [7] 26.1% | viability decrease (inhibition) [8] 1.4% | outcome [9] | outcome [10] | outcome [11] | outcome [12] | remaining NAD [13] 10 nM
